VP16 counter: inhibits Gal4-VP16 luciferase reporter, ROR gamma counter-screen; Drosophila S2 Gal4-VP16 UAS-luciferase, luminescence, 20 h; Potency, µM (top dose mostly 53.6 µM), inactives show at the top dose activity, negative = inhibition, most hits filed as inhibitors; actives 3.5% (n = 310,000); AID 2546;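 note: Gal4-VP16 expression switched on by copper sulfate through the metallothionein promoter; nearly all actives have a fitted effect of over 50% in size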
TDP1 cell CPT: growth inhibition of DT40 Tdp1-/-;hTDP1 cells with camptothecin (screen for TDP1 inhibitors); Potency, µM (series often up to 46.2 µM), inactives show top-dose activity change, negative = growth inhibition, actives largely listed as inhibitors; actives 12% (n = 420,000); chicken DT40 Tdp1-/-;hTDP1 cells + 20 nM CPT, ATP luminescence, 48 h; AID 686979; note: nearly all actives have a fitted effect of over 55% in size
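Chicken DT40 Tdp1-/- cells stably complemented with human TDP1 were seeded at 400 cells/well in medium containing 20 nM camptothecin, exposed to pin-transferred compounds, and grown at 37 °C for at least 48 hr. Viability was read as ATP luminescence.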
ELG1 repair inh: blocks ELG1-dependent DNA repair in HEK293T cells. HEK293T ELG1-luciferase reporter, luminescence, 16 h; DNA damage induced by 5-fluorouridine. Potency, µM (titrated, usually from 46.1 µM), without a hit: top-dose activity change, negative = inhibition, usual class: inhibitors. actives 2.3% (n = 330,000). AID 504467; note: nearly all actives have a fitted effect of over 55% in size
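HEK293T cells expressing luciferase-tagged ELG1 (2,000/well) received 5-Fluorouridine plus compound or DMSO for 16 hr at 37 °C. Luciferase was read by ONE-Glo luminescence after 30 min at room temperature.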
ALOX12 inh: blocks human arachidonate 12S-lipoxygenase. P18054. actives 1.1% (n = 580,000). Potency, µM (doses to about 108 µM), inactives show at the top dose activity change, negative = inhibition, most hits filed as inhibitors. purified 12hLO, xylenol orange hydroperoxide absorbance
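Hydroperoxide product was detected by ferrous iron/xylenol orange as the 573 to 405 nm absorbance ratio. Arachidonic acid at 40 uM (final) was turned over for 30 min at room temperature by 150 nM human 12hLO, pH 7.0 Hepes buffer, after 15 min compound preincubation.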
RORgamma inh: inhibitors of mouse ROR gamma transcriptional activity. AID 2551. P51450. actives 5.4% (n = 310,000). Potency, µM (titrated, usually from 53.6 µM), for the others: at the top dose activity change, negative = inhibition, most hits filed as inhibitors. Drosophila S2 Gal4-RORgamma UAS-luciferase reporter, 20 h; note: nearly all actives have a fitted effect of over 60% in size
Target sequence (P51450 whole entry, looked up, the tested form may be a part): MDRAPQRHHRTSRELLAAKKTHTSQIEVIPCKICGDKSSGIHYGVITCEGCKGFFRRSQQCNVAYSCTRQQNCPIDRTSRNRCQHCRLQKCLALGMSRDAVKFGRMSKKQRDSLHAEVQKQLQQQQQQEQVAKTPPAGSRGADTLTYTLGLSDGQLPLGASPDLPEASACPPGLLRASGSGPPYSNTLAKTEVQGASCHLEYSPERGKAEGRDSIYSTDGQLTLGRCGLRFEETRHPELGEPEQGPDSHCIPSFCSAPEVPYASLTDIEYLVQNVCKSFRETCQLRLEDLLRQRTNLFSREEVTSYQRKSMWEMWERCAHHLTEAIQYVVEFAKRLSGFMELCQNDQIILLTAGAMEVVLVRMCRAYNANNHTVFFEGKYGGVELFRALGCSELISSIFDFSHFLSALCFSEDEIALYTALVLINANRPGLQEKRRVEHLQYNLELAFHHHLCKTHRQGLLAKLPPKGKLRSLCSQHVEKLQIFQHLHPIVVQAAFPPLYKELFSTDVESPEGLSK
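Luminescence from a UAS-regulated Photinus luciferase reporter in stably transfected Drosophila Schneider cells is measured; decreased signal marks ROR gamma inhibition. Fusion expression is induced by 700 uM copper sulfate for 20 hr.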
TDP1 cell noCPT: qHTS for Inhibitors of human tyrosyl-DNA phosphodiesterase 1 (TDP1): qHTS in cells in absence of CPT; DT40 Tdp1-/- hTDP1 cells, no CPT, ATP luminescence, 48 h; Potency, µM (highest dose often 46.2 µM), inactives show at the top dose activity change, negative = growth inhibition, hits mostly inhibitors; actives 15% (n = 420,000); AID 686978, 2013; note: nearly all actives have a fitted effect of over 55% in size
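Readout: luminescence from CellTiter-Glo after 30 min in the dark at RT. Cells: DT40 Tdp1-/- with stable hTDP1, 400/well. Exposure: compounds alone, ≥48 hr, 37 °C.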
* = called active by the depositor; i = inactive; ? = inconclusive; . = no result given; ! = a repeat was not active; [ ] = dose if it differs, or a comment. Rows were chosen to be rich in hits. Some 15% of all compounds tested hit in one or more screens of this group. Calls come from the whole dose curve; as a rule, active = well fitted curve in the direction sought with a large enough effect; inconclusive = small, poorly fitted or top-dose-only effect, or another doubt; inactive = no such curve, though single readings can be large; an effect the other way counts as inactive or inconclusive. % is set by controls: 0 for no effect and ±100 for the full control effect; potency is the fitted concentration of half-maximal effect.

SMILES	VP16 counter	TDP1 cell CPT	ELG1 repair inh	ALOX12 inh	RORgamma inh	TDP1 cell noCPT
O=C1CCCC(O)=C1C(C#Cc1ccccc1)C1=C(O)CCCC1=O	-2%	3.7µM*	-7%	.	30%	5.2µM*
COc1ccc(Cl)cc1-c1cc(C(=O)NCc2ccc(C(F)(F)F)cc2)[nH]n1	.	4.6µM*	.	16%	.	7.3µM*
O=C(CC[C@@H]1CNC(=O)[C@@H]2C[C@H](NC(=O)c3cccc(F)c3)CN12)NCc1cccnc1	.	.	.	72%[176 µM]	.	.
CCCCc1c(-c2ccccc2OC)ncn1Cc1c(F)cccc1F	.	.	.	-30%	.	.
C=CCOC(=O)C(C#N)c1nc2ccccc2nc1N1CCCC1 (centres undefined)	-2%	-6%	-10%	?	-39%	-19%
O=C(CCNc1cccc(Cl)c1)c1ccco1	9%	7.3µM*	10%	7%	-10%	8.2µM*
C/C(=N/NC(=O)c1cccs1)c1ccc2ccccc2c1	.	.	.	11%	.	.
Cc1sc(NC(=O)c2cc(-c3ccccc3)nc3ccccc23)c(C(N)=O)c1C	0%	15µM*	5.8µM*	-9%	?	18µM*
CCOc1cccc(C(=O)Nc2cccc(-c3nnc(-c4ccccc4)o3)c2)c1	-3%	15µM*	9.2µM*	-6%	35%	18µM*
CN(C)C(=O)C1CN(C(=O)NC2CCCCC2)CC12CCOCC2 (centres undefined)	.	.	.	16%	.	.
Cc1ccccc1-c1nc(N2CCOCC2)cc2c1CN(CC1CC1)C2=O	.	.	.	13%[176 µM]	.	.
CC(NC(=O)C1CCCc2ccccc21)c1cccc(Cl)c1 (centres undefined)	.	.	.	-66%	.	.
N#Cc1ccsc1NC(=O)CN1CCN(S(=O)(=O)c2ccc3ccccc3c2)CC1	-8%	?	4%	-14%	?	16µM*
CCC1CN(C(=O)N2CCC(C(=O)Nc3ccccc3OC)CC2)c2ccccc2O1 (centres undefined)	-2%	18µM*	?	12%	13%	?
COc1cc(-c2nc3ccccn3c2NCC2CCCO2)ccc1O (centres undefined)	22%	?	0%	-10%	14µM*	?
CCc1cccc2c(C(=O)O)cc(-c3ccnn3CC)nc12	.	.	.	-6%	.	.
O=C(CC1(C(=O)O)CCCCCC1)Nc1ccccc1NS(=O)(=O)c1ccc(F)cc1	.	.	.	15%	.	.
COc1ccccc1NS(=O)(=O)c1ccc(N/N=C/C=C/c2ccccc2[N+](=O)[O-])c([N+](=O)[O-])c1	-1%	-11%	-8%	-4%	5%	?
Cc1ccc(CN(C)Cc2ccccc2C)o1	.	.	.	43%	.	.
CCCCn1nnnc1C(c1ccccc1)N1CCN(c2cccc(C(F)(F)F)n2)CC1 (centres undefined)	.	?	.	9%	.	?
CC(C)S(=O)(=O)N1CCN(c2nc(-c3cccs3)nc3ccccc23)CC1	.	11µM*	.	.	.	18µM*
CCOc1ccc(N2CC(C(=O)Nc3cccc(S(=O)(=O)N4CCCCC4)c3)CC2=O)cc1 (centres undefined)	-8%	-22%	?	-5%	?	?
Cc1ccc(C)c(-n2cc(CNC(C)Cn3cncn3)c(-c3ccccc3)n2)c1 (centres undefined)	0%	?	?	13%	8%	?
CC(=O)NNC(=S)NCCc1ccccc1	-10%	24%	11%	1%	11µM*	-2%
Cc1nn(C)cc1C(C)NC(=O)c1cc(COc2cccc3cnccc23)on1 (centres undefined)	?	10µM*	18µM*	2%	?	?
SMILES	VP16 counter	TDP1 cell CPT	ELG1 repair inh	ALOX12 inh	RORgamma inh	TDP1 cell noCPT
O=C(Nc1ccccc1F)Nc1ncc(Cl)cc1Cl	.	.	.	-1%	.	.
C[N+]1(Cc2cccc(F)c2)CCN(/C=C/C(=O)C(F)(F)F)CC1	.	.	.	-17%	.	.
CC(=O)C[C@H]1c2cc(C(F)(F)F)ccc2S(=O)(=O)N1C1CCCCC1	.	16µM*	.	-10%	.	21µM*
Cc1ccsc1C(=O)N/N=C/C=C/c1ccccc1[N+](=O)[O-]	5.6µM*	21µM*	?	-14%	5.6µM*	?
CC(=O)C1=C(O)C(=O)N(Cc2ccccc2)C1c1ccc(Br)cc1 (centres undefined)	2%	25%	-9%	11µM*	10%	-21%
CCOC(=O)c1ccc(NC(=O)CSc2nc3cccnc3n2C)cc1	?	?	?	0%	?	21µM*
Cc1ccc(-n2c(SCC(=O)OC(C)C)nnc2-c2ccccn2)cc1	6%	8%	3%	0%	-7%	-10%
CCc1cc(C(=O)Cc2ccc(F)cc2)c(O)cc1O	?	-11%	?	?	10%	?
CCn1c(C)nc2cc(S(N)(=O)=O)ccc21	-9%	?	13%	1%	4%	23µM*
Cc1nn2c(c1-c1ccnn1C(C)C)N(C(=O)COc1ccccc1C(N)=O)CCC2	.	.	.	4%[176 µM]	.	.
CCOc1ccccc1NC(=O)c1nc(S(=O)(=O)Cc2cccc(C)c2)ncc1Cl	2.5µM*	1.2µM*	?	41%	8.9µM*	0.65µM*
O=C(Nc1ccc(Br)cc1F)c1ccc2nsnc2c1	1%	?	?	-3%	29%	8.2µM*
COc1cccc(/C=N/N2CCN(c3ccncc3S(=O)(=O)N3CCCCC3)CC2)c1	-9%	?	-3%	-3%	19%	2.6µM*
CCC(=O)OC1(C(C)=O)CCC2C3CCC4=CC(=O)CCC4(C)C3CCC21C (centres undefined)	.	-98%	.	1%	.	23µM*
Cc1ccc(-n2nnnc2SCC(=O)N2CCN(CC(=O)N3CCCC3)CC2)c(C)c1	.	.	.	2%	.	.

Source: PubChem (National Center for Advancing Translational Sciences (NCATS))
